Source: PubChem BioAssay (NCATS)
Records with an inconclusive call do not appear. Active and inactive are the calls of the source. Calls follow the shape of the dose curve; as a rule, active = well fitted cell-killing curve with a large enough effect; inconclusive = small, poorly fitted or top-dose-only effect; inactive = flat fitted curve, though single readings scatter.

Experiment: qHTS of pediatric cancer cell lines to identify multiple opportunities for drug repurposing: Primary screen for U-2 OS cells (AID 1347096); also: nearly all actives have a fitted effect of over 50% in size
Conditions: U-2 OS viability, CellTiter-Glo luminescence, 48 h; series mostly up to 46 µM
Excerpt: Drug repurposing or repositioning has been offered as a strategy for drug development in oncology programs. This approach has special potential for childhood cancers and other rare or orphan diseases, where the expected return on new drug development has been a disincentive to pharmaceuticals.
In this project we exploit the poly-pharmacology of drugs to discover new indications via phenotypic screening of a panel of 19 well-characterized cell lines derived from solid tumors seen in children and adolescents. The goal is to identify approved drugs with previously unrecognized anticancer properties that has the potential to reveal new mechanisms and biological processes involved in carcinogenesis or drug resistance. We employed a titration-based paradigm (quantitative high-throughput screening or qHTS), where all compounds were tested at multiple concentrations for their effect on cell viability. Concentration-response curves (CRCs) were derived directly from the primary screen, and both potency and efficacy values were used to identify compounds with robust bioactivity profiles. We screened the NIH Chemical Genomics Center (NCGC) Pharmaceutical Collection (NPC) and Mechanism Interrogation Plate (MIPE) small molecule collections of approved and investigational compounds against these cell lines; and measured metabolically active cells after 48 hours of compound treatment as a proxy for cell viability.
Assay Submitter: Nathalia J. Martinez, National Center for Advancing Translational Sciences, National Institutes of Health, Rockville, MD, USA; email: natalia.martinez@nih.gov
[1] Shen, M et al. Quantitative high-throughput phenotypic screening of pediatric cancer cell lines identifies multiple opportunities for drug repurposing. Oncotarget 2017 Dec 19;9(4):4758-4772. PMID 29435139.
The cells were obtained from University of North Carolina (UNC), Pediatric Preclinical Testing Program (PPT), and Coriell Institute (CI).
qHTS cell viability assay:
Cells were assayed in growth media at a density of 500-1,000 cells/well. Five microliters of cells were dispensed into 1,536-well, white, solid-bottom, TC-treated plates (Greiner Bio One) using a multidrop dispenser and incubated at 37 degrees C, 5% CO2, under a humidified atmosphere for 5 hours. Twenty-three nanoliters of compounds and controls (neutral control DMSO or positive control bortezomib at final concentration of 2.3 µM) were subsequently transferred by Kalypsys pintool. For primary screens, the MIPE collection was tested at 11-point dilutions (final concentrations range from 0.78 nM to 46 µM) and the NPC collection at 8-point dilutions (final concentrations range from 0.59 nM to 46 µM). Compounds tested in follow-up screens were assayed at 11-point dilutions. Cells were incubated for 48 hours, followed by addition of 3 µL of CellTiter-Glo (Promega). After a 15 min incubation at room temperature, samples were analyzed for luminescence intensity using a ViewLux High-throughput CCD imager equipped with clear filters.

Compound | outcome | activity change, negative = cytotoxic
O=C1C(c2[nH]c3ccccc3c2O)=Nc2ccccc21 | inactive | 
CCN(CC)CCc1nc(-c2ccccc2)no1 | inactive | 
CC(=O)NCc1c(I)c(NC(C)=O)c(I)c(C(=O)O)c1I | inactive | 
CCCCCCCC(=O)OCC(O)CO (stereo not given) | inactive | 
O=C(NCC(O)CO)c1c(I)c(C(=O)NCC(O)CO)c(I)c(N(CCO)C(=O)CO)c1I (stereo not given) | inactive | 
Cc1c(NC(C)C)c(=O)n(-c2ccccc2)n1C | inactive | 
Cc1cc(NC(=O)C2=C(O)c3ccccc3S(=O)(=O)N2C)no1 | inactive | 
CC(C)(C)C(=O)OCOC(=O)[C@@H]1N2C(=O)[C@@H](NC(=O)[C@H](N)c3ccccc3)[C@H]2SC1(C)C | inactive | 
O=C(CN1CCNCC1)NC1CCCCC1 | inactive | 
O=C(O)C(S)C(S)C(=O)O (stereo not given) | inactive | 
CCCCCC(N)=O | inactive | 
COc1ccccc1Oc1c(NS(=O)(=O)c2ccc(C(C)(C)C)cc2)nc(-c2ncccn2)nc1OCCO | inactive | 
O=C1c2cccc(O)c2C(=O)c2c(O)cccc21 | inactive | 
C1CCN2C[C@@H]3C[C@@H](CN4CCCC[C@@H]34)[C@H]2C1 | inactive | 
CC[C@H](C)[C@H](N)C(=O)O | inactive | 
Nc1ncnc(Nc2ccccc2)n1 | inactive | 
C[C@@H]1CCC[C@H](C)N1 | inactive | 
CN1CCN(C(=O)C2CCCCC2)CC1 | inactive | 
C[n+]1ccccc1/C=N/O | inactive | 
C[N+](C)(C)CC(O)CC(=O)[O-] (stereo not given) | inactive | 

Compound | outcome | activity change, negative = cytotoxic
CC(=O)Oc1cccc(O)c1 | inactive | 
CC(=O)N(CC(O)CN(C(C)=O)c1c(I)c(C(=O)NCC(O)CO)c(I)c(C(=O)NCC(O)CO)c1I)c1c(I)c(C(=O)NCC(O)CO)c(I)c(C(=O)NCC(O)CO)c1I (stereo not given) | inactive | 
Cc1onc(-c2ccccc2)c1-c1ccc(S(N)(=O)=O)cc1 | inactive | 
COc1ccccc1OCC(O)CO (stereo not given) | inactive | 
CC(CN(C)C)C(C)(O)Cc1ccc(Cl)cc1 (stereo not given) | inactive | 
CN1C[C@@H]2C[C@H]1CN2c1cc2c(cc1F)c(=O)c(C(=O)O)cn2C1CC1 | inactive | 
NS(=O)(=O)c1cc(-c2nn[nH]n2)c(NCc2cccs2)cc1Cl | inactive | 
Cc1c(NC(=O)c2cccnc2)c(=O)n(-c2ccccc2)n1C | inactive | 
NS(=O)(=O)c1ccc(C(=O)O)cc1 | inactive | 
CCOc1ccccc1O[C@H](c1ccccc1)[C@H]1CNCCO1 | inactive | 
C[C@]1(Cn2ccnn2)[C@H](C(=O)O)N2C(=O)C[C@H]2S1(=O)=O | inactive | 
CC(=O)Nc1ccc(OCCOCCOc2ccc(NC(C)=O)cc2)cc1 | inactive | 
CCN(CC)S(=O)(=O)c1ccc(C(=O)O)cc1 | inactive | 
CCCCCCCCCCOc1cc2c(=O)c(C(=O)OCC)c[nH]c2cc1OCC |  | 0.999% [at 4.84 µM] (inactive)
Cc1cc(=O)[nH]c(=S)[nH]1 | inactive | 
C/C=C/C(=O)N(CC)c1ccccc1C | inactive | 
NNC(=O)CP(=O)(c1ccccc1)c1ccccc1 | inactive | 
CC1CCc2cc(F)cc3c(=O)c(C(=O)O)cn1c23 (stereo not given) | inactive | 
CC(=O)OCC(COC(C)=O)OC(C)=O | inactive | 
Cc1c(N(C)C)c(=O)n(-c2ccccc2)n1C | inactive | 
